# In paper PMC7862700, “An all-to-all approach to the identification of sequence-specific readers for epigenetic DNA modifications on cytosine”:
# What was measured:
# Experiment in all cases: DAPPL (digital affinity profiling via proximity ligation, sequencing); 10 mM Tris-HCl pH 7.5, 50 mM NaCl, 1 mM DTT, 4% glycerol, room temperature, 30 min; GST-TFs on glutathione beads, 16-mer random dsDNA library, 0.1% formaldehyde crosslink after washing; high values mean tight binding
# FLI1 = biological target: T1, FLI1 (Homo sapiens, UniProt Q01543 1-452); details: protein: recombinant; tags: N-terminal GST; dsDNA, one strand shown
# T1 sequence: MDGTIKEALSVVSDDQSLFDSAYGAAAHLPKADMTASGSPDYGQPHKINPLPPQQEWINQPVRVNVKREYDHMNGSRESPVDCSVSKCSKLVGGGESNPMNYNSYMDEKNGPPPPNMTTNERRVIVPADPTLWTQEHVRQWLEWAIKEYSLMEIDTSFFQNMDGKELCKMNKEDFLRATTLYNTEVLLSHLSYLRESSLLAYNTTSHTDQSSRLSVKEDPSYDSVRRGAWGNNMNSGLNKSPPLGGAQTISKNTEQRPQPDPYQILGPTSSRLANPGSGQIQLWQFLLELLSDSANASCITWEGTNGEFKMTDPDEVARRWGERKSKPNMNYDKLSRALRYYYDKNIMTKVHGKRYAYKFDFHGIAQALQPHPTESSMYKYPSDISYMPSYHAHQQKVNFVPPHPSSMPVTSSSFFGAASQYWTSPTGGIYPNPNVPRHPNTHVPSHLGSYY
# Procedure, shortened: (§1)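 Binding signal is given per hexamer as its read frequency for a factor divided by its frequency in the tag-only sample. GST-fused human transcription factors were expressed in yeast, captured on glutathione beads, barcoded with DNA and pooled with that sample, then incubated with 200 nmole of a 16-mer random double-stranded DNA library in Tris/NaCl/DTT/glycerol buffer for 30 min at room temperature. The pools were then washed, crosslinked, proximity-ligated, amplified by PCR and sequenced on an Illumina NextSeq500.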
# ELK1 = biological target: T2, ELK1 (Homo sapiens, UniProt P19419 1-428); details: protein: recombinant; tags: N-terminal GST; dsDNA, one strand shown
# T2 sequence: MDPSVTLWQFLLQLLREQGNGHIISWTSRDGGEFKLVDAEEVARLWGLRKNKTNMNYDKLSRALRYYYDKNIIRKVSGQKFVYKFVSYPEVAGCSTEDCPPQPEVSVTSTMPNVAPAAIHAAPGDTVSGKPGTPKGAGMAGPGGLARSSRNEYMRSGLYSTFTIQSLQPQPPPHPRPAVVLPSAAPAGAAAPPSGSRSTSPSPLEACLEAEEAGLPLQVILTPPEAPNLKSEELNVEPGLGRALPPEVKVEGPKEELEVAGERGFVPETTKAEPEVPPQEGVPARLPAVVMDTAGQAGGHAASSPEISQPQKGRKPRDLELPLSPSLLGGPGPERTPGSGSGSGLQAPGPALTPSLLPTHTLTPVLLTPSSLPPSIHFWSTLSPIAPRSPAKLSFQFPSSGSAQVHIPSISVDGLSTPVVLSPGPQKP
# Procedure, shortened: as §1
# GABPA = biological target: T3, GABPA (Homo sapiens, UniProt Q06546 1-454); details: protein: recombinant; tags: N-terminal GST; dsDNA, one strand shown
# T3 sequence: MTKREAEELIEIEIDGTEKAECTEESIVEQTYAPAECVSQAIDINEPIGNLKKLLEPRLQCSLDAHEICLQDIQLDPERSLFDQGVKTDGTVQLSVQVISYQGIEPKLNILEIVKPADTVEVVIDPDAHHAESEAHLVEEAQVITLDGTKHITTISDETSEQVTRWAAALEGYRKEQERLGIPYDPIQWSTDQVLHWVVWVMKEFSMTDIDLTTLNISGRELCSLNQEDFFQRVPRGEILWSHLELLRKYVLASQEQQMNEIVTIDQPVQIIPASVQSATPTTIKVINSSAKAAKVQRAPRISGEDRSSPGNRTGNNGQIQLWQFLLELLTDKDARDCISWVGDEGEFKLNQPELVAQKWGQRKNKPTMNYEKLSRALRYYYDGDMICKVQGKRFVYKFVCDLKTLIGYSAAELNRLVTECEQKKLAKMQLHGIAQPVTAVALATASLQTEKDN
# Procedure, shortened: as §1
# ERG = biological target: T4, ERG (Homo sapiens, UniProt P11308 1-479); details: protein: recombinant; tags: N-terminal GST; dsDNA, one strand shown
# T4 sequence: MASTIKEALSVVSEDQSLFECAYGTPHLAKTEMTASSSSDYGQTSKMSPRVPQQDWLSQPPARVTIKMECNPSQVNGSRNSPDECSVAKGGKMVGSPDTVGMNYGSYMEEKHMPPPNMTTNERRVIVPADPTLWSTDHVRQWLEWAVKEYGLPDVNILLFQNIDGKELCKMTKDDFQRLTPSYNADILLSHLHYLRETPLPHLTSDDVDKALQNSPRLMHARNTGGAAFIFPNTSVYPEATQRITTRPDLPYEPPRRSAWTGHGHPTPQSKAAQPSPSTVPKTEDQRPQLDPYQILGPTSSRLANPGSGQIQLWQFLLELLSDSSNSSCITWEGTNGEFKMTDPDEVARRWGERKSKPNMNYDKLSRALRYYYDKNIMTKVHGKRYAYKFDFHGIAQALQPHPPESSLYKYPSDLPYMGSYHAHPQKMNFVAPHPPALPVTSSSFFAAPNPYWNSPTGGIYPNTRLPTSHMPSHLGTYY
# Procedure, shortened: as §1
# ELF1 = ELF1 (Homo sapiens, UniProt P32519 1-619); details: protein: recombinant; tags: N-terminal GST; dsDNA, one strand shown
# Chain of ELF1 (P32519 whole entry): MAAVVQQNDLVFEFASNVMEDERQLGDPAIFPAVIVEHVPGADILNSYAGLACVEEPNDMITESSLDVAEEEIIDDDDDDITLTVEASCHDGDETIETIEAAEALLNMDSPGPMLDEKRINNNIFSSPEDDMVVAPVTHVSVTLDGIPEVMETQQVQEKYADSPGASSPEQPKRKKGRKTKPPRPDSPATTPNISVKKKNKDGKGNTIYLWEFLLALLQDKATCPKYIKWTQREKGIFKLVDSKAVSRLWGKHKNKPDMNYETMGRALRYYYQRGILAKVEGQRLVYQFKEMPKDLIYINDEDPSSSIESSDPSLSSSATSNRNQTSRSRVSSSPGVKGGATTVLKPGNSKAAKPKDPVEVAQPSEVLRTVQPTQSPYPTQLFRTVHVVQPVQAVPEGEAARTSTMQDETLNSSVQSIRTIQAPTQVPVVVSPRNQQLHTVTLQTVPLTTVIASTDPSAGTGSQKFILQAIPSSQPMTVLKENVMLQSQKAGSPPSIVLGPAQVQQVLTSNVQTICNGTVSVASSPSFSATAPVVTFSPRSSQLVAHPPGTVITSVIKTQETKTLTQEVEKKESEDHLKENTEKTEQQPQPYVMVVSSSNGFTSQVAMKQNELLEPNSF
# Procedure, shortened: as §1
# EHF = biological target: T5, EHF (Homo sapiens, UniProt Q9NZC4 1-300); details: protein: recombinant; tags: N-terminal GST; dsDNA, one strand shown
# T5 sequence: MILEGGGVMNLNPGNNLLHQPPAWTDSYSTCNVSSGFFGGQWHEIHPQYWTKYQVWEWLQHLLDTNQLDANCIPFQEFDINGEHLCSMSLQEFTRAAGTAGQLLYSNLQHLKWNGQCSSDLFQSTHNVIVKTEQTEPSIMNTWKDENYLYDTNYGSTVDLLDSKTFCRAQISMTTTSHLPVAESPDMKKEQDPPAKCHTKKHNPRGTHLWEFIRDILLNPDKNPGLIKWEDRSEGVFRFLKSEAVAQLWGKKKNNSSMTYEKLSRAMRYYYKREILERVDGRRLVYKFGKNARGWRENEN
# Procedure, shortened: as §1
# SPI1 = SPI1 (Homo sapiens, UniProt P17947 1-270); details: protein: recombinant; tags: N-terminal GST; dsDNA, one strand shown
# Procedure, shortened: as §1
# SPIB = SPIB (Homo sapiens, UniProt Q01892 1-262); details: protein: recombinant; tags: N-terminal GST; dsDNA, one strand shown
# Chain of SPIB (Q01892 whole entry): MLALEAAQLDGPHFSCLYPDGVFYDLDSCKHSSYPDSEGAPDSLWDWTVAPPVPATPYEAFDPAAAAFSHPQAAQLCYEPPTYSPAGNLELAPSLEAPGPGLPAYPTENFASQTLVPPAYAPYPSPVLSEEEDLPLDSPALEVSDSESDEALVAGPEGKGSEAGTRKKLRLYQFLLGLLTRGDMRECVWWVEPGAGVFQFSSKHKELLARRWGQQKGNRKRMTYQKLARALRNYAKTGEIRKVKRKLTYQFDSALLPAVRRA
# Procedure, shortened: as §1
# ELK3 = biological target: T6, ELK3 (Homo sapiens, UniProt P41970 1-407); details: protein: recombinant; tags: N-terminal GST; dsDNA, one strand shown
# T6 sequence: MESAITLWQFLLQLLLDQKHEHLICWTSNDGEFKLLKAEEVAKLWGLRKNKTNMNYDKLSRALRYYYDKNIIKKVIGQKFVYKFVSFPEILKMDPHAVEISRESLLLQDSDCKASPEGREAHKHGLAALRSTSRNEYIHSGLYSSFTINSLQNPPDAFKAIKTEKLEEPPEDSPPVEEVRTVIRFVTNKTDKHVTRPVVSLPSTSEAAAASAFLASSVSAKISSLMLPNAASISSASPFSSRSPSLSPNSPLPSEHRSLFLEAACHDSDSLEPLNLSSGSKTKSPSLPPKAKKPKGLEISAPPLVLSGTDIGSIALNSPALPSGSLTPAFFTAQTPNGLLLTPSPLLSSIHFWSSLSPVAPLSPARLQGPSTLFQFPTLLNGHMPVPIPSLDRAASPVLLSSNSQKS
# Procedure, shortened: as §1
# FEV = biological target: T7, FEV (Homo sapiens, UniProt Q99581 1-238); details: protein: recombinant; tags: N-terminal GST; dsDNA, one strand shown
# T7 sequence: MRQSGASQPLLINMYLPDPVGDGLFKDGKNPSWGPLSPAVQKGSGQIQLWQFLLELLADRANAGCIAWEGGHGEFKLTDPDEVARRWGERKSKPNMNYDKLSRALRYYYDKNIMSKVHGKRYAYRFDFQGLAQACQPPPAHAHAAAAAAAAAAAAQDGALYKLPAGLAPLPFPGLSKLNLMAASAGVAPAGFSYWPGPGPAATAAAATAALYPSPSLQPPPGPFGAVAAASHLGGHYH
# Procedure, shortened: as §1
# ETV5 = ETV5 (Homo sapiens, UniProt P41161 1-510); details: protein: recombinant; tags: N-terminal GST; dsDNA, one strand shown
# Chain of ETV5 (P41161 whole entry): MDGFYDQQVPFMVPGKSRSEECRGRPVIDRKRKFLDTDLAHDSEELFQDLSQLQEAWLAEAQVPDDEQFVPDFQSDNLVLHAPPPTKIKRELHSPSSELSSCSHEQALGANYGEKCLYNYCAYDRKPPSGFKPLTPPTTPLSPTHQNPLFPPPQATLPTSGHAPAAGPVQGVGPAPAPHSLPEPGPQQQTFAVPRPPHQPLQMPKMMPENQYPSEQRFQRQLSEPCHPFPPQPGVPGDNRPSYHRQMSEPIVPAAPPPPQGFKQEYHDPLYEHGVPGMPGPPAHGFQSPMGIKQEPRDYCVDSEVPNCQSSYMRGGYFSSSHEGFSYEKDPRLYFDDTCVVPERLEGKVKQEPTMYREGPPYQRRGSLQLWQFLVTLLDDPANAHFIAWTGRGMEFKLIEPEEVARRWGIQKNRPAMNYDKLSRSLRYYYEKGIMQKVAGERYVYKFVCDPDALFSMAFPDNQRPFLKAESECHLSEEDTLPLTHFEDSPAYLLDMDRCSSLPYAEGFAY
# Procedure, shortened: as §1
# HSF1 = HSF1 (Homo sapiens, UniProt Q00613 1-529); details: protein: recombinant; tags: N-terminal GST; chain copies: 3; dsDNA, one strand shown
# Chain of HSF1 (Q00613 whole entry): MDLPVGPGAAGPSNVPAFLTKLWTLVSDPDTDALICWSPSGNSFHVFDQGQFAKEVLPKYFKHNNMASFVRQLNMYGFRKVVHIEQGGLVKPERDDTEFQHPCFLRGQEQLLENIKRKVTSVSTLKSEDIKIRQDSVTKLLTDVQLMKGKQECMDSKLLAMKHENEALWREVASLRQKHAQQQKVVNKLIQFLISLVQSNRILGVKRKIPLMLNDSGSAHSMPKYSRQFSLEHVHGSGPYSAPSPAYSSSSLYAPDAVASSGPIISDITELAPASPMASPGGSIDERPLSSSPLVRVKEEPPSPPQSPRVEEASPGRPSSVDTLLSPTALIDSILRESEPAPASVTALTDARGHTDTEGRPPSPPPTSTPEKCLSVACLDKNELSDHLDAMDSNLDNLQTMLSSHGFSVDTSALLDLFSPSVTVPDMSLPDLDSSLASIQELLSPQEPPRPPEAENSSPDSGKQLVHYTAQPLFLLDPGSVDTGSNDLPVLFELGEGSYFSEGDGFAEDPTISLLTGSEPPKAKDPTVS
# Procedure, shortened: as §1
# SPIC = biological target: T8, SPIC (Homo sapiens, UniProt Q8N5J4 1-248); details: protein: recombinant; tags: N-terminal GST; dsDNA, one strand shown
# T8 sequence: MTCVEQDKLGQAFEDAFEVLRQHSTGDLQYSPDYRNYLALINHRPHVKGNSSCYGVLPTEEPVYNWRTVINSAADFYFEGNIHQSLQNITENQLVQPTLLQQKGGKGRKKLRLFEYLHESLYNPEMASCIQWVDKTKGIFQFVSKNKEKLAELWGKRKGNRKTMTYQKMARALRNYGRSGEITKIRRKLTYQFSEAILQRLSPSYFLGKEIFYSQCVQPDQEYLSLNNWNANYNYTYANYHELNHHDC
# Procedure, shortened: as §1
# ELF4 = ELF4 (Homo sapiens, UniProt Q99607 1-663); details: protein: recombinant; tags: N-terminal GST; dsDNA, one strand shown
# Chain of ELF4 (Q99607 whole entry): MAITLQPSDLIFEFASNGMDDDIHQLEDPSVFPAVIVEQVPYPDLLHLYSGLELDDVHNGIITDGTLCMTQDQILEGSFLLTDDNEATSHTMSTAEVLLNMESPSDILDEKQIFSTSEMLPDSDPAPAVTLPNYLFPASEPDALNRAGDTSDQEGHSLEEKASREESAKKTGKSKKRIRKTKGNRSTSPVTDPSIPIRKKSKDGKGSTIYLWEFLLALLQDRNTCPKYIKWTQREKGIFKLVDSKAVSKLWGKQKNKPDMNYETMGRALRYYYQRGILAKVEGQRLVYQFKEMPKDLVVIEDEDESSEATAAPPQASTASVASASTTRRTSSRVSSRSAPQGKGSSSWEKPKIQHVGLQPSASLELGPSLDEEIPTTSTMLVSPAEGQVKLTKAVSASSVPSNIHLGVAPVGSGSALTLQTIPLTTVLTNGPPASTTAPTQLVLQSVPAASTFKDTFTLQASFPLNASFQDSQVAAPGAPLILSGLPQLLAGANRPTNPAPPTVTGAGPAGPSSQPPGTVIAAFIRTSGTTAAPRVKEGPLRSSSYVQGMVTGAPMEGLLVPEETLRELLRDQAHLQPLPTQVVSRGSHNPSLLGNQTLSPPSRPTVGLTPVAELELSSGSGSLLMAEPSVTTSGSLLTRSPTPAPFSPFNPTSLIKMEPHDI
# Procedure, shortened: as §1
# ELK4 = biological target: T9, ELK4 (Homo sapiens, UniProt P28324-2 1-405); details: protein: recombinant; tags: N-terminal GST; dsDNA, one strand shown
# T9 sequence: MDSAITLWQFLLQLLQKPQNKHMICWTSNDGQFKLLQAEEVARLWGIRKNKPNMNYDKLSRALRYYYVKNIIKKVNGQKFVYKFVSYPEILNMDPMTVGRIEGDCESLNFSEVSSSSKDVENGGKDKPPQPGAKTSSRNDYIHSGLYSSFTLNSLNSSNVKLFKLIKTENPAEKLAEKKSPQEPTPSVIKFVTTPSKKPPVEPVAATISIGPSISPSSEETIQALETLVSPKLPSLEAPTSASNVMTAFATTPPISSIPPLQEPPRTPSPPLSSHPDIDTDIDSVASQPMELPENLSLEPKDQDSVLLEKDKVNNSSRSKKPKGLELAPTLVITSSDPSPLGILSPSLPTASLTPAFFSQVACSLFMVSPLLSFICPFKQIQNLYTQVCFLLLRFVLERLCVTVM
# Procedure, shortened: as §1
# ETV2 = biological target: T10, ETV2 (Homo sapiens, UniProt O00321 1-342); details: protein: recombinant; tags: N-terminal GST; dsDNA, one strand shown
# T10 sequence: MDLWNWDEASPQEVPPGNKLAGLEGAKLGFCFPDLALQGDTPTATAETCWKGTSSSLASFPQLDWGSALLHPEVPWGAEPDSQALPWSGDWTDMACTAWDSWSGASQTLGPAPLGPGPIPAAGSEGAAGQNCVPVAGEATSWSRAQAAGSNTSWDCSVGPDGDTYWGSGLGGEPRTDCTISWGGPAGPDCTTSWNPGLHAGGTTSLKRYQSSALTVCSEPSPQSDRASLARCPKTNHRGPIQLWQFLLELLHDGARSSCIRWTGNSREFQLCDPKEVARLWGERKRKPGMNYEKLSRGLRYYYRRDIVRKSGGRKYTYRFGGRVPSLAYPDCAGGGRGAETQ
# Procedure, shortened: as §1
# ELF3 = biological target: T11, ELF3 (Homo sapiens, UniProt P78545 1-371); details: protein: recombinant; tags: N-terminal GST; dsDNA, one strand shown
# T11 sequence: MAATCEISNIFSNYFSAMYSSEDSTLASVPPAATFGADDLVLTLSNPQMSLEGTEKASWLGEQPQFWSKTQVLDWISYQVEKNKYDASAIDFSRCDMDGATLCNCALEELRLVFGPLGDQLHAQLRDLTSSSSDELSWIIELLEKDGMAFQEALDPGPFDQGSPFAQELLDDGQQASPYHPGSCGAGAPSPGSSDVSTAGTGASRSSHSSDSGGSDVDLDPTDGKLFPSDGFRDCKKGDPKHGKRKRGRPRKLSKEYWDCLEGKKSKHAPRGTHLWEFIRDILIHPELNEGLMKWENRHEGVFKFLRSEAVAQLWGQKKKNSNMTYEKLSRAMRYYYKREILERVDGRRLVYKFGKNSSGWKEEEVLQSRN
# Procedure, shortened: as §1
# CRX = CRX (Homo sapiens, UniProt O43186 1-299); details: protein: recombinant; tags: N-terminal GST; dsDNA, one strand shown
# Chain of CRX (O43186 whole entry): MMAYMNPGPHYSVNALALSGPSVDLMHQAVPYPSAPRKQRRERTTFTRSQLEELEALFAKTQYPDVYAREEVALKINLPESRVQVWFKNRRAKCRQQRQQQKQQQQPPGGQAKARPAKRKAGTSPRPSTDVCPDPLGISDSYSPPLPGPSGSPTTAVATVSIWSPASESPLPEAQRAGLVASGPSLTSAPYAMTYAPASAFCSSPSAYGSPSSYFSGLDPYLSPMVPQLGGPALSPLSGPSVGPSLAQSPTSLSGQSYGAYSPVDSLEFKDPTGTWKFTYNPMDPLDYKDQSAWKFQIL
# Procedure, shortened: as §1
# ETV1 = ETV1 (Homo sapiens, UniProt P50549 1-477); details: protein: recombinant; tags: N-terminal GST; dsDNA, one strand shown
# Chain of ETV1 (P50549 whole entry): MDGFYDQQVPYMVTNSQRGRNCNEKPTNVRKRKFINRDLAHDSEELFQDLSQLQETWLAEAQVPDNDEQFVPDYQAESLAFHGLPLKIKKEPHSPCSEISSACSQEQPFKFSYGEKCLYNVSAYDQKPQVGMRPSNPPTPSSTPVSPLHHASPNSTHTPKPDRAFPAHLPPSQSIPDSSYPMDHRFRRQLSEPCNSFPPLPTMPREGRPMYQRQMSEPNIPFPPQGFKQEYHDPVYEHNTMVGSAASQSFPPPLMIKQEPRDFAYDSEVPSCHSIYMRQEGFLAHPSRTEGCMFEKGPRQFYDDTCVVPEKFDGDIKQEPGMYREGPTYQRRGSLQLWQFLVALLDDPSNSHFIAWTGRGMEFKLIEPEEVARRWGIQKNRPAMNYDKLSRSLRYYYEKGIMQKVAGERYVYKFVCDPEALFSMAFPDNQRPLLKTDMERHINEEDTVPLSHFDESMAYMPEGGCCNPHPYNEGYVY
# Procedure, shortened: as §1
sequence,measurement,setting,value
GTCCTA,binding signal,FLI1,"1.15 fold enrichment (6-mer frequency, TF over GST control)"
same,binding signal,ELK1,"1.19 fold enrichment (6-mer frequency, TF over GST control)"
same,binding signal,GABPA,"1.22 fold enrichment (6-mer frequency, TF over GST control)"
same,binding signal,ERG,"1.14 fold enrichment (6-mer frequency, TF over GST control)"
same,binding signal,ELF1,"1.12 fold enrichment (6-mer frequency, TF over GST control)"
same,binding signal,EHF,"1.16 fold enrichment (6-mer frequency, TF over GST control)"
same,binding signal,SPI1,"1.16 fold enrichment (6-mer frequency, TF over GST control)"
same,binding signal,SPIB,"1.18 fold enrichment (6-mer frequency, TF over GST control)"
same,binding signal,ELK3,"1.12 fold enrichment (6-mer frequency, TF over GST control)"
same,binding signal,FEV,"1.07 fold enrichment (6-mer frequency, TF over GST control)"
same,binding signal,ETV5,"1.16 fold enrichment (6-mer frequency, TF over GST control)"
same,binding signal,HSF1,"1.03 fold enrichment (6-mer frequency, TF over GST control)"
same,binding signal,SPIC,"1.16 fold enrichment (6-mer frequency, TF over GST control)"
same,binding signal,ELF4,"1.18 fold enrichment (6-mer frequency, TF over GST control)"
same,binding signal,ELK4,"1.13 fold enrichment (6-mer frequency, TF over GST control)"
same,binding signal,ETV2,"1.31 fold enrichment (6-mer frequency, TF over GST control)"
same,binding signal,ELF3,"1.2 fold enrichment (6-mer frequency, TF over GST control)"
same,binding signal,CRX,"1.06 fold enrichment (6-mer frequency, TF over GST control)"
same,binding signal,ETV1,"1.12 fold enrichment (6-mer frequency, TF over GST control)"
